The record followed here is the supplement of paper PMC8726507.

SMILES strings stand for the structures. Unmarked numbers belong to inactive results.

The first assay concerns Plasmodium falciparum NF54-HGL (transmission to Anopheles stephensi). The assay is described as follows: percentage of barcode signal found in uninfected mosquitoes (transmission-blocking activity); higher = stronger blocking of transmission to mosquito, active = 80 or more. Conditions: 10 µM; gametocyte preincubation time 24 h; readout time post-feed 8 days. As to the method:
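The mixture was fed to Anopheles stephensi in 96-well plates as blood meals tagged with DNA-barcoded Asaia bacteria. Eight days later, mosquitoes were classed infected or uninfected by luminescence (mean + 5 SD of unfed controls). Barcodes were quantified by Luminex MagPlex-TAG in the pooled uninfected and infected Asaia cultures, background-corrected, and the score is % of barcode signal in uninfected mosquitoes = 100*Iu/(Iu+Ii).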
Regarding `CNC(=O)c1nn(C)c2c1C(C)(C)Cc1cnc(Nc3ccc(N4CCN(C)CC4)cc3)nc1-2`, the “percentage of barcode signal found in uninfected mosquitoes” value (from here on “percentage of barcode signal found”) was 64%. For the compound `c1ccc(-c2[nH]c3ccccc3c2C(c2ccccn2)N2CCCC2)cc1` (configuration not stated), the “percentage of barcode signal found” value is 82.6% (active). On to `COc1cccn2c(C(=O)N3CCCCC3)c(C(F)(F)F)nc12`, for which the “percentage of barcode signal found” value is 27.1%. With `O=C(C1CCCCC1)N1CC(=O)N2CCc3ccccc3C2C1` (configuration not stated), the “percentage of barcode signal found” value was 51.6%. Regarding `COc1ccc(C2=NN(C3CCCCCC3)C(=O)C2(C)C)cc1OCCCCOc1ccc(-c2nn[nH]n2)cc1`, the “percentage of barcode signal found” value is 7.2%.

As to `Cc1nc(-c2ccccn2)nc(NCCc2ccc(S(C)(=O)=O)cc2)c1Cl`, the “percentage of barcode signal found” value is 67%. The same measure, in the same setting: as for `Cc1ccc(NC(=O)c2nc[nH]c2C(=O)Nc2nc3ccccc3[nH]2)c(C)c1`, the figure is 73.8%. On the same count and under the same terms, as for `Clc1ccc(CCNc2cc(-c3ccccc3)nc3ncnn23)cc1`, the figure is -1.04%; as for `O=C(Nc1nc(-c2ccccn2)cs1)C1CC1c1ccccc1F` (configuration not stated), 53.8%; as for `COc1cc2ncnc(NC3CCN(Cc4ccccc4)CC3)c2cc1OC`, 31%. Consider `Nc1ncnc2[nH]nc(Cc3cccc4ccccc34)c12`, for which the “percentage of barcode signal found” value is 67.8%. In the case of `CCc1c(C)nc(-n2nc(C)cc2NC(=O)c2ccccc2SC)[nH]c1=O`, the “percentage of barcode signal found” value was 53.6%. For `CN1CCCC1CCO[C@](C)(c1ccccc1)c1ccc(Cl)cc1` (some centres not stated), the “percentage of barcode signal found” value was 87.8% (active).

Regarding `CC1CC1C(=O)NC1CCN(CC2(c3ccccc3)CCCCC2)CC1` (configuration not stated), the “percentage of barcode signal found” value is 97.6% (active). In the case of `CN(C)c1cc(NC(=O)Nc2ccccc2)c2ccccc2n1`, the “percentage of barcode signal found” value was 88.3% (active).

For `CC(C)(C)OC(=O)N1CCC(Cn2nc(-c3cnc4ccccc4c3)c3c(N)ncnc32)CC1`, the “percentage of barcode signal found” value was 24.4%.

For the compound `COc1ccc(Cl)cc1NC(=O)CN(C)C(=O)c1cnn(-c2ccccc2)n1`, the “percentage of barcode signal found” value is 64.6%.

As for `CC(C)n1ncc2c(C(=O)NCC(c3cccs3)N3CCOCC3)cc(-c3ccccc3)nc21` (configuration not stated), the “percentage of barcode signal found” value is 29.6%. Regarding `CCOC(=O)c1cc(-c2csc(Nc3c(C)cc(C)cc3C)n2)on1`, the “percentage of barcode signal found” value was 11.5%.

Still in this assay, the particulars now being: 20 µM; gametocyte preincubation time 24 h; readout time post-feed 8 days.
Regarding `Nc1nccc2ccc(Oc3ccncc3)cc12`, the “percentage of barcode signal found” value is 37.6%. `CN1CCC(NCc2cccc(-c3ccc(S(=O)(=O)NCc4ccccc4)cc3)c2)CC1`: the “percentage of barcode signal found” value was 98.6% (active).

On to `OC[C@H]1O[C@@H](n2c3ccc(Cl)cc3c3c(-c4cc5ccccc5o4)ncnc32)C(O)[C@H]1O` (some centres not stated), for which the “percentage of barcode signal found” value is 8.88%.

With `C[C@H](C(N)=O)N1CCCC[C@H]1c1ccc(OCc2cccc(F)c2)cc1`, the “percentage of barcode signal found” value was 25%. For `O=C(NCCc1ccccc1)c1cc(-c2cccnc2)cnc1NCC1CC1`, the “percentage of barcode signal found” value is 2.28%. Same read-out and setting: as for `Cc1cc(NC(=O)c2ccc(Oc3ccc(Cl)cc3O)o2)no1`, the figure is 33%.

Regarding `COc1ccc(N(CCc2cccc(C)n2)C(C)=O)cc1`, the “percentage of barcode signal found” value was 0.592%. In the case of `COc1cccc(-c2nc3c(N4CCCC4)cccc3n2CC2CCCN2)n1` (configuration not stated), the “percentage of barcode signal found” value is 68%. Same read-out and setting: as for `CC(C)(C)n1nc(Cc2cccc3ccccc23)c2c(N)ncnc21`, the figure is 0.0299%; as for `COc1ccc2nc(C)cc(OCC(=O)Nc3ccccc3OC)c2c1`, 5.42%. For `Nc1nc2ccc(-c3cncc(Oc4ccc(F)cc4)c3)cc2[nH]1`, the “percentage of barcode signal found” value is 99.4% (active). As to `Cc1ccc(S(=O)(=O)n2cc(-c3ccnc(N)c3)c3cc(Br)cnc32)cc1`, the “percentage of barcode signal found” value was 1.79%. As for `COc1cccc(OC)c1C(=O)Nc1ccc(Cl)c(-c2nc3ccccc3s2)c1`, the “percentage of barcode signal found” value is 13.2%. Turning to `COc1ccc2nccc(NC(=O)C3CCN(CCc4ccc(Cl)cc4)CC3)c2n1`, the “percentage of barcode signal found” value was 5.62%.

Consider `Cc1ccccc1CN1CCC(O)(c2ccc(Cl)c(C(F)(F)F)c2)CC1`, for which the “percentage of barcode signal found” value was -0.504%. Still for that read-out and setting: as for `CCCCN(CCCC)c1c(C#N)cc(S(=O)(=O)Nc2ccccc2)cc1C#N`, the figure is 10.5%; as for `Cc1cc(Nc2ccc(C(F)(F)F)cc2)n2ccnc2n1`, -1.06%. On the same count and under the same terms, the figure for `COc1cccc(CC(=O)N2CCC(n3c(C)nc4ccc(F)cc43)CC2)c1` is 31.2%.
